Article PMC4336329 (PLoS ONE, 2015)
In all, about 310,000 compounds went through this assay and about 2,200 (0.71%) showed an effect of 50% or more. Effects have a minus sign here. The list comes from a sample in which strong results are over-represented; it also holds similar structures and randomly drawn compounds.

Biological target: human ether-à-go-go-related gene (hERG) potassium channel (human, UniProt Q12809)
Assay: primary screen, population patch clamp on CHO cells stably expressing hERG; higher = less effect of the substance

Sequence of human ether-à-go-go-related gene (hERG) potassium channel (Q12809 whole entry, looked up): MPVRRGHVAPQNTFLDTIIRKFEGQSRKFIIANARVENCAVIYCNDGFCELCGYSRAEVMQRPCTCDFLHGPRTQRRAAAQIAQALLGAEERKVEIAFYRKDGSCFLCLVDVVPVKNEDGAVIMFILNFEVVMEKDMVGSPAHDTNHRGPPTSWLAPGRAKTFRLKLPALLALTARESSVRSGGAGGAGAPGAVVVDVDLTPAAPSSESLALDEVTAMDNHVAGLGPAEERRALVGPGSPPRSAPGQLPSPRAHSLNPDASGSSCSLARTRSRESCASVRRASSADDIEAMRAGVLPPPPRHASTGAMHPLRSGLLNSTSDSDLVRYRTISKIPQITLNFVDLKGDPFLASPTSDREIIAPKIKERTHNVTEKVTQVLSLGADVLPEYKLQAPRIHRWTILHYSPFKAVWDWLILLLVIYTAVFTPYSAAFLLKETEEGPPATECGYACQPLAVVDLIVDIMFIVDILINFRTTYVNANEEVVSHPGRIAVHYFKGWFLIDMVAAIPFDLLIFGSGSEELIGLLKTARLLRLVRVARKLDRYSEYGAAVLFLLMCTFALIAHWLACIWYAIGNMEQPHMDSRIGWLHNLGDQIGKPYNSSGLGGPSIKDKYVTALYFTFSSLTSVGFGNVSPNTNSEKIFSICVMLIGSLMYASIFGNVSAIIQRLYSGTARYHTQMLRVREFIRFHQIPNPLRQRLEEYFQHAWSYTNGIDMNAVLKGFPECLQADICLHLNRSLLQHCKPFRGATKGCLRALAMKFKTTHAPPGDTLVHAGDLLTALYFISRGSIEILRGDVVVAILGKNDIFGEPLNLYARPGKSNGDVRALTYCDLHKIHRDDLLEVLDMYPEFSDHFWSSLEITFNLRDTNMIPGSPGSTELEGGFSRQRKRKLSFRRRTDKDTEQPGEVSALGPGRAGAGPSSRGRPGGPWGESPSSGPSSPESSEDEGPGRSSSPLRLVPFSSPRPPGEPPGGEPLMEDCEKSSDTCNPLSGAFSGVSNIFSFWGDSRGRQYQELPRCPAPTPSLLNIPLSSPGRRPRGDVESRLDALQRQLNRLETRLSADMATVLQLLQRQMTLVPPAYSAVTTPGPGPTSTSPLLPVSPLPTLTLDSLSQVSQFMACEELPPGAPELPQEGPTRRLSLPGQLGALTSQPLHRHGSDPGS

SMILES | hERG current change (%, negative = inhibition) at 1uM [%]
Cc1nc2sccn2c(=O)c1S(=O)(=O)N1CCN(c2ccc(F)cc2)CC1 | -23
CC(C)C[C@@H](COc1ccccc1)N1CCN(CC(C)C)CCC1=O | -21.2
CC(C)C[C@H]1CN=C(Nc2ccccc2)N1CCC(C)c1ccccc1 (some centres unmarked) | -8.04
Cc1ccc(C(=O)N/C(=C\c2ccc(F)cc2)C(=O)NCc2ccncc2)cc1 | -81.2
CCN(c1ccccc1)c1nc(=O)c2cccnc2s1 | 5.88
CCN1CCN(CCCOc2ccccc2-c2ccccc2)CC1.O=C(O)C(=O)O | -16.6
Cl.O=[N+]([O-])c1ccc(OCC(O)CNC2CCCC2)cc1 (centres unmarked) | -30.3
Cc1ccc(S(=O)(=O)NCC2COc3ccccc3O2)cc1 (centres unmarked) | 6.71
O=C(NCC1CCN(Cc2ccccc2Cl)CC1)Nc1cccc(Cl)c1 | -62.3
COc1ccc(S(=O)(=O)NCC(c2cccnc2)N2CCN(Cc3ccccc3)CC2)cc1 (centres unmarked) | -26.7
CCn1c(CCc2ccccc2)nnc1SCC(N)=O | 13.3
Br.N=c1n(CCN2CCCCC2)c2ccccc2n1CC(=O)c1ccc(Cl)c(Cl)c1 | -14.7
O=C(COC(=O)CCc1ccccc1)NCc1ccccc1 | 12.3
Cc1ccc(C(=O)NC2CCCN(c3ccc(C(F)(F)F)cn3)C2)cn1 (centres unmarked) | 2.48
O=C(NCCN=C1NS(=O)(=O)c2ccccc21)c1ccc2nccnc2c1 | 18.3
CCCCCn1c(CN2CCN(Cc3ccccc3)CC2)nc2c1c(=O)n(C)c(=O)n2C | -57.9
CCCCN(CC)CCCNC(=O)c1cn(CC)c2ccc(S(=O)(=O)N3CCc4ccccc4C3)cc2c1=O | -71.9
CCN(CC)C(=O)C1CCN(S(=O)(=O)c2ccc(-n3cnnn3)cc2)CC1 | 3.52
CC(C)Oc1ccc(/C(O)=C2/C(=O)C(=O)N(Cc3cccnc3)C2c2ccco2)cc1 (centres unmarked) | 14.2
Cc1nnc(C)c2c(C)n(C(c3ccccc3)c3ccccc3)c(C)c12 | -65.7
CCOC(=O)C1(Cc2cccc(OC)c2)CCN(Cc2cc(OC)ccc2OC)CC1 | -7.48
O=C(CCS(=O)(=O)Cc1ccccc1F)NCCc1ccc(Cl)cc1 | 5.86

SMILES | hERG current change (%, negative = inhibition) at 1uM [%]
CCOCCCNC(=S)Nc1cc(OCC)c(NC(=O)c2ccco2)cc1OCC | 7.7
CCOC(=O)C1(CCc2ccccc2)CCN(Cc2cccc3c2OCO3)CC1 | -63.7
CC1CC(C)CN(CCCOc2ccccc2[N+](=O)[O-])C1.O=C(O)C(=O)O (centres unmarked) | 5.91
Cc1ccc2[nH]c3c(=O)n(CCN4CCOCC4)cnc3c2c1 | 6.2
CCOC(=O)CSc1c(-c2ccc(Cl)cc2)[nH]c2ccccc12 | 1.02
Br.CCCCn1c(=N)n(CCOc2ccc(C)cc2)c2ccccc21 | -59.6
CN1CCN(c2ccc([N+](=O)[O-])cc2NC(=O)c2cccs2)CC1 | -14.2
CCCc1[nH]n(-c2ccc(F)cc2)c(=O)c1C=Nc1cccc(F)c1 | 16.9
CCOC(=O)C1CCN(C(=O)C2CCN(c3nc4ccc(OC)cc4s3)CC2)CC1 | -53.4
C=CCNc1nc(C(=O)OCC(=O)Nc2cc(S(C)(=O)=O)ccc2Cl)cs1 | 4.15
CCOC(=O)c1ccc(NC(=S)N(CCN2CCCCCC2)Cc2cccs2)cc1 | 8.82
CCN1CCN(c2nc(Nc3ccc(OC)cc3)nc(N)c2[N+](=O)[O-])CC1 | 1.06
COc1ccc(C(=O)N2CCC(C(=O)Nc3ccc4c(c3)OCCO4)CC2)cc1 | -13.1
COC(=O)c1ccc(SCc2cnc(Cl)s2)cc1 | 7.26
COc1ccccc1NC(=S)NC(NC(=O)c1ccco1)C(Cl)(Cl)Cl (centres unmarked) | 4.44
CCCCn1c2c(c(=N)c3ccccc31)CCC2.I | -16.6
CCOC1(OCC)N=C(N)C2(C#N)C(c3cccc(OC)c3OC)C12C#N (centres unmarked) | 3.32
CCN(c1cccc(C)c1)S(=O)(=O)c1ccc(-c2ccc(=O)[nH]n2)o1 | 12.8
Cc1cc2nc(C3CCN(Cc4nnnn4Cc4cccs4)CC3)[nH]c2cc1C | -72.4
CCSc1nnc(-c2ccc(OC)cc2)o1 | 3.96
COC(=O)c1cc(Br)c(=O)n(CCc2ccc(F)cc2)c1 | -3.04
Cc1ccc(Cn2c(CN3CC(C)OC(C)C3)nc3c2c(=O)[nH]c(=O)n3C)cc1 (centres unmarked) | -3.88

SMILES | hERG current change (%, negative = inhibition) at 1uM [%]
C1CNCCN1.COc1cc(C(O)CO)ccc1O (centres unmarked) | 10
CCN1CCC(N2CCN(c3ccc(F)cc3)CC2)CC1 | 10.6
COc1nccc(-c2ccc(F)cc2)c1C#N | 16.9
Cc1cc(C)nc(/N=C(\N)Nc2ccc(OCc3ccccc3)cc2)n1 | -28.8
CCOc1nc(S(=O)(=O)c2ccc(C)cc2)c(Cl)s1 | 7.74
CCN(Cc1ccccc1)C(=O)CN1C(=S)NC(C)(C)CC1C (centres unmarked) | 3.12
CC(=O)Nc1ccc(/C=N/NC(=O)CCN2CCN(c3ccccc3)CC2)cc1 | 5.44
O=C(NCCc1ccccc1)C(=O)Nc1ccc([N+](=O)[O-])cc1 | 11
CCNc1nc(SCC(=O)OC)nc(N(C)C)n1 | -1.18
COc1ccc(CN2CCN(Cc3ccon3)CC2CCO)c(C)c1C (centres unmarked) | 2.93
Cc1cccc(NC(=O)NC2(C(=O)NCc3ccco3)CCCCC2)c1 | 2.75
COC(=O)c1[nH]c2ccc(C)cc2c1NC(=O)NC1CCCCC1 | 9.66
CC(C)NC(=O)C1CCN(C2CCN(C(=O)Cc3ccc4c(c3)OCO4)CC2)CC1 | 4.98
C=CCc1ccccc1OCC(O)CN1CCN(c2ccccc2OC)CC1.Cl (centres unmarked) | -52.3
COc1cccc(/C=C/C(=O)Nc2ccc3c(c2)OCCO3)c1OC | 15.5
Cc1cc(=O)[nH]c(SCC(=O)c2ccc(C)c(C)c2)n1 | 18.1
CCOC(=O)C1(Cc2ccc(Cl)cc2)CCN(CCCn2cccn2)CC1 | -77
CCn1cc(CN(C)C(=O)/C=C/c2ccc([N+](=O)[O-])cc2)c(C)n1 | -35.3
NC(=NCCc1ccc(Cl)cc1)NS(=O)(=O)c1ccccc1 | 9.74
CS(=O)(=O)c1ccc(S(=O)(=O)N2CCC(CO)(CCCc3ccccc3)CC2)cc1 | 4.47
CC(Nc1nc(N2CCN(CCO)CC2)nc2ccccc12)c1ccccc1 (centres unmarked) | -25.9
COc1ccc(Cc2nnc(SCC(=O)Nc3ccc(C)c(Cl)c3)[nH]c2=O)cc1 | 5.51

SMILES | hERG current change (%, negative = inhibition) at 1uM [%]
O=C1CC2(CCN(C(=O)c3cccc([N+](=O)[O-])c3)CC2)Oc2ccccc21 | -66.7
CCOC(=O)C1CCCN(Cc2nc(N)nc(Nc3ccccc3OC)n2)C1 (centres unmarked) | -53.2
COc1ccc(NC(=O)c2cc([N+](=O)[O-])ccc2N2CCN(C)CC2)cc1 | -15.5
COc1ccc(/C=C(\NC(=O)c2ccc([N+](=O)[O-])cc2)C(=O)N2CCOCC2)cc1 | -54.9
COc1cc(C(CCN2CCCC2)c2c(OC)cc(OC)c3c(C)cc(=O)oc23)cc(OC)c1OC (centres unmarked) | -69
COc1cccc(CNC(=O)CCC2CCCN(c3cc(C)nc(N(C)C)n3)C2)c1 (centres unmarked) | -27.7
CCCc1cc(C(=O)Nc2ccc(Cl)cn2)cs1 | 9.72
Cn1c(CCN2CCCC2)nc2cc(NS(=O)(=O)c3ccccc3)ccc21 | 6.41
CC1=[N+]([O-])C2(N)CCc3nonc3C2(O)C1 (centres unmarked) | 6.29
Cl.Nc1nc(N2CCCCC2)nc2ccccc12 | -15.9
COc1cccc(CN2CC(C(=O)N3CCCC3)CCC2=O)c1 (centres unmarked) | 10.9
CCOc1ccc(CN2CCN(Cc3cccc4nonc34)CC2CCO)cc1 (centres unmarked) | -84.6
CO/N=C(\Cn1ncc(NC2CCCCC2)c(Br)c1=O)c1ccc(Cl)cc1 | -1.74
CCOC(=O)C1CCN(C(=O)CCc2c(C)nc3cc(-c4ccccc4)nn3c2C)CC1 | -62
O=C(NC(=S)NCc1ccccc1)c1ccc2c(c1)OCO2 | 2.26
CCC(C)(C)c1ccc(OCCCC[n+]2ccc(C)cc2)c(C(C)(C)CC)c1.[Br-] | -34.5
Br.CCn1c2c(c(=N)c3ccccc31)CCC2 | 12
COc1cc(C(=O)Nc2cccc(-c3nc4cc(C)ccc4o3)c2)cc(OC)c1OC | 10.6
CN1CCN(CCCC(=O)c2ccc(F)cc2)CC1.Cl | -1.2
COc1ccc(S(=O)(=O)N2CCC(N3CCN(Cc4ccccc4)CC3)CC2)cc1.O=C(O)C(=O)O | -14.4
